Luciferase inh – Firefly luciferase inhibition profiling of diverse chemical library using quantitative high-throughput screening; Luciferin 4-monooxygenase (Photinus pyralis), P08659; purified P. pyralis luciferase, luminescence, biochemical; Potency, µM (top dose mostly 115 µM), actives largely listed as inhibitors; hit rate 2.5% among 76,000; AID 1347043, 2019; further: nearly all actives have a fitted effect of over 65% in size
Target sequence (P08659 whole entry, looked up): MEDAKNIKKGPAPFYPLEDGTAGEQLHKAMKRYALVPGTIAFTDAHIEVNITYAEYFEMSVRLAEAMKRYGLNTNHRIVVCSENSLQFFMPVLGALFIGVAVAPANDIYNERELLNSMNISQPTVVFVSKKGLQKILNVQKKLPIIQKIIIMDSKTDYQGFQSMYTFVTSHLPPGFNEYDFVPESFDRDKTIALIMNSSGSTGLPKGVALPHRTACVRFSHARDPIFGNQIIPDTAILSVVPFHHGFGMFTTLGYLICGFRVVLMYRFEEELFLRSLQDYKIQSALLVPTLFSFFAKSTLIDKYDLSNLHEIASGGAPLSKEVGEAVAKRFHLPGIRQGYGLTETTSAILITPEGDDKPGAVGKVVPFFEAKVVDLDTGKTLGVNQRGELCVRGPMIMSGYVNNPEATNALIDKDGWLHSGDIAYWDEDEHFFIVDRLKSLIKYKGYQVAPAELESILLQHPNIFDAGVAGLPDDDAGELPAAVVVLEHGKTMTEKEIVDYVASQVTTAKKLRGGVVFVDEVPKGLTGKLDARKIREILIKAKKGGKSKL
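FLuc 10nM, D-luciferin 10uM, ATP 10uM, Mg acetate 10mM, Tris acetate pH 7.5, Tween/BSA; cpd qHTS; enzyme added last; CCD luminescence.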
HEK293 tox – Cytotoxic Profiling in HEK 293 Cell Line of Diverse Libraries Using Quantitative High-Throughput Screening. AID 1345083, 2018. hit rate 6.6% among 94,000. HEK 293 viability, ATP luminescence (CellTiter-Glo), 48-72 h. Potency, µM (titrated, usually from 115 µM), usual class: inhibitors; further: nearly all actives have a fitted effect of over 60% in size
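HEK 293 cells seeded at 250 cells/well were exposed to compound for 48 or 72 hr at 37 degree Celsius. Viability taken as ATP content by CellTiter-Glo luminescence.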
hNpr1 antagonist – Natriuretic polypeptide receptor (hNpr1) antagonism - Primary qHTS; Atrial natriuretic peptide receptor 1 (Homo sapiens), P16066; hit rate 1.6% among 76,000; Potency, µM (highest dose often 46.3 µM), actives largely listed as inhibitors; HEK293 hNpr1 GloSensor cGMP, ANP-stimulated luminescence; calls by dose curve; further: nearly all actives have a fitted effect of over 60% in size
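Compound pre-incubated 30 min at room temperature on GloSensor-loaded HEK293 cells stably carrying hNpr1 and the pGS-40F cGMP biosensor. Stimulation uses hNppA at 0.1 nM final; luminescence is taken at baseline and 20 min post-agonist.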
3T3 cytotox – Cytotoxic Profiling in NIH 3T3 Cell Line of Diverse Libraries Using Quantitative High-Throughput Screening; NIH 3T3 viability, CellTiter-Glo ATP luminescence, 48-72 h; Potency, µM (highest dose often 96.7 µM), usual class: inhibitors; hit rate 4.3% among 94,000; AID 1345082, 2018; further: nearly all actives have a fitted effect of over 55% in size
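Cytotoxicity is measured as loss of cellular ATP: NIH 3T3 cells (400/well) are exposed to compound for 48 or 72 hr at 37 °C, then CellTiter-Glo luminescence is imaged after 10 min at room temperature.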
Numbers stand for hits; 0 = inactive; ? = inconclusive; - = no result given. Hits are enriched below; roughly 11% of the tested compounds scored in any of these assays. Unless noted, the call rests on the fitted dose curve; in most records, active means well fitted curve in the direction sought with a large enough effect; inconclusive means small, poorly fitted or top-dose-only effect, or another doubt; inactive means no such curve, though single readings can be large; an effect the other way counts as inactive or inconclusive.

SMILES	Luciferase inh	HEK293 tox	hNpr1 antagonist	3T3 cytotox
Cn1ncc2c(C(=O)NCC#N)cc(-c3ccccc3C(F)(F)F)nc21	-	0	-	?
CN1C[C@@H](NS(=O)(=O)c2ccc(Cl)cc2)C[C@H]1c1nc(-c2ccc(F)cc2)no1	39.8µM	?	0	?
O=C(NCc1ccc(F)cc1)c1c(-c2ccccc2)cc(=O)n2c1CCCC2	-	0	-	?
CCOC(=O)[C@@H]1CN(C(=O)CC(C)(C)C)[C@H]2c3ccccc3O[C@@H]12	-	0	-	?
CCNC(=O)NC[C@@H]1C=C(C)[C@H](Cc2nnc(-c3cncn3C)o2)C[C@H]1C(C)C	0	0	0	?
CN(Cc1cnn(-c2ccc(F)cc2)c1)c1cc(C2CC(O)C2)ncn1 (stereo unspecified)	0	28.2µM	?	?
COc1ccc(-c2cc(N3CCCN(C(=O)c4ccc(Cl)cc4)CC3)n[nH]2)cc1	0	?	0	0
Cc1cccc(CN2CCNc3cnc(-c4ccccc4)cc3C2)c1	0	?	0	?
Cc1ccc(-c2ccccc2CN2CCC(C(=O)NCC(F)(F)F)CC2)cc1Cl	-	50µM	-	?
O=C(c1ccc2cc[nH]c2c1)N1CCCN(c2cc(-c3ccc(F)cc3)[nH]n2)CC1	0	40µM	?	?
O=C(C1CCCN(c2nccc(Nc3ccccc3F)n2)C1)N1CCCC1 (stereo unspecified)	-	45µM	-	32µM
CSc1ccc(-c2ccc3c(c2)C(=O)N2CCN(C(=O)C4CCCCC4)C[C@@H]2C(=O)N3)cc1	0	?	0	?
N#Cc1cccc(CN2CCOC[C@H]2c2ncc(-c3ccc(F)cc3)[nH]2)c1	0	63.1µM	0	?
COc1cc(OC)cc(C(=O)NC2CCN(c3cc(-c4ccc(F)cc4)[nH]n3)CC2)c1	0	?	0	35.5µM
c1ccc(-c2nnc3ccc(Nc4ccc(N5CCOCC5)cc4)nn23)nc1	?	63.1µM	0	?
Cc1nn(-c2ccccc2)c2c1C(C)N(CC1CN(Cc3ccc(F)cc3)C1)C2=O (stereo unspecified)	-	?	-	35.5µM
COCCN1Cc2nc(-c3cnn(Cc4ccccc4)c3)ccc2OCC1=O	0	?	0	44.7µM
Clc1ccc(CCNc2ncncn2)c(Cl)c1	0	39.8µM	?	?
O=C(COc1ccccc1)Nc1ccc2c(c1)CN(Cc1ccccc1F)C(=O)CO2	0	?	?	?
Cc1cc(C)cc(C2(CNC(=O)C3CC4(CCNCC4)CN3)CCCC2)c1 (stereo unspecified)	0	79.4µM	0	?
Cc1cccc(-c2cccc(CN3CCCC(C(=O)NCCCc4ccccc4)C3)c2)c1 (stereo unspecified)	-	45µM	-	40µM
CSc1ccc(-c2cccc(CN3CCC(NC(=O)c4ccc(Cl)cc4)CC3)c2)cc1	-	0	-	0
O=C(c1nc2cccnc2n(Cc2ccccc2)c1=O)N1CCN(C(=O)C2CCCC2)CC1	-	0	-	0
COc1ccc(CC(=O)N2[C@@H](c3ccco3)[C@@H](C(=O)O)C[C@]23CCCCN(C)C3=O)cc1	-	0	-	?
CC(=O)N1Cc2ccccc2CC2(CCCN(Cc3ccccc3)C2)C1 (stereo unspecified)	-	?	-	0
SMILES	Luciferase inh	HEK293 tox	hNpr1 antagonist	3T3 cytotox
CC(C)(Oc1nn(Cc2cccc(Cl)c2)c2ccccc12)C(=O)NC1CCOCC1	0	89µM	0	?
Cc1ccccc1C(=O)N1CCC(CCC(=O)NCCC(C)C)CC1	?	0	0	0
CCN1CC(CN(C)Cc2cn(-c3ccccc3C)nc2-c2ccc(OC)c(F)c2)CC1=O (stereo unspecified)	0	22µM	0	?
c1cc(CNC[C@H]2Cn3cc(-c4ccc5c(c4)OCCCO5)nc3CO2)ccn1	45µM	0	0	0
O=C(NC1CCCCCC1)C1CCN(C(=O)c2ncn3c2COC(c2ccc(Cl)cc2)C3)CC1 (stereo unspecified)	0	?	0	0
C#CCNC(=O)C1CCCCN1Cc1ccc(-c2ccsc2)cc1 (stereo unspecified)	-	39.8µM	-	0
COc1ccc2c3c1CN(C(=O)NCc1ccccc1)CC3=CC(C)(C)CO2	-	39.8µM	-	?
O=C(c1ccc(F)cc1F)N1CCC(Cc2nc(-c3cnccn3)no2)CC1	0	0	0	0
COc1ccc(NC(=O)NC[C@H]2COCc3nc4ccccc4n32)cc1	89.1µM	0	0	?
Cn1ncc2c(C(=O)NCc3cccs3)cc(-c3ccc(C(F)(F)F)cc3)nc21	-	35µM	-	?
Cc1noc(-c2ccn3c(CNC(=O)c4ccccc4Cl)nnc3c2)n1	0	?	0	?
Cc1ccc(NC(=O)CCC2CCN(C(=O)c3ccccc3)CC2)cc1F	?	28.2µM	0	?
O=c1ncn(Cc2ccccc2)c2ccc(-c3ccc(F)cc3F)nc12	0	0	0	89µM
CN1c2cc(C(=O)Nc3ccc(Oc4ccccc4)cc3)ccc2C(=O)N2CCCCC21 (stereo unspecified)	50.1µM	?	?	?
Cc1nnc2ccc(N3CCN(C(=O)Cc4ccc(C(F)(F)F)cc4)CC3)nn12	-	?	-	0
Clc1ccc(-c2cnc([C@@H]3COCCN3Cc3c[nH]c4ccccc34)[nH]2)s1	0	71µM	?	79µM
COc1ccc(-c2noc([C@@H]3C[C@H](NS(=O)(=O)c4ccc(F)cc4)CN3C)n2)cc1	18µM	?	0	?
Fc1ccc(-c2cnc([C@@H]3COCCN3Cc3ccccc3F)[nH]2)c(F)c1	0	100µM	0	?
COc1cccc(-c2cc(C3CCN(C(=O)NC4CCCC4)CC3)[nH]n2)c1	0	?	0	0
O=C(COc1ccccc1)N1CCCC(n2cc(-c3nc(C4CC4)no3)nn2)C1 (stereo unspecified)	0	0	0	0
CNC(=O)c1cc(C2CC2)nc2c1c(C1CCCN1[S+](=O)([O-])C(C)C)nn2C (stereo unspecified)	-	0	-	0
Cn1ccc2c(C(=O)NCC3CCOCC3)nc(-c3cccc(N4CCOCC4)c3)cc21	0	?	0	?
COc1ccc(C(=O)N2CCC(n3c(C)cnc3C3CCC3)C2)cn1 (stereo unspecified)	-	0	-	0
CNC(=O)CCn1ncc2cc(OCc3ccccc3-c3ccc(OC)cc3)ccc21	0	100µM	0	89.1µM
CCOC(=O)[C@@H]1[C@@H](OC)C(=O)N(C)C12CCN(C(=O)OCC(C)(C)C)CC2	-	0	-	?
Cc1cc2c(-c3ccccc3)nc(-c3c(C)noc3C)cc2[nH]1	0	?	0	?
COC(=O)CNC(=O)C1CCCN1C(=O)c1cccc(-c2cccnc2)c1 (stereo unspecified)	-	?	-	0
O=[S+]([O-])(Nc1ccccc1)c1ccc2c(c1)OCCN(Cc1ccc(F)cn1)C2	0	?	0	?
O=C(NCc1ccc(Cl)cc1)[C@@H]1Cc2nc[nH]c2CN1Cc1ccc(Cl)cc1	0	31.6µM	?	44.7µM
c1ccc(O[C@H]2COCCN(Cc3ccc(-c4ccccc4)cc3)C2)cc1	0	0	0	?

Screens (PubChem BioAssay)
